Source: PubChem
In the library only some 4.1% were active in any assay of this set; here they are far more common.
DAX1 inh-1: DAX1 (NR0B1) inhibition, primary screen; hit rate 1.1% among 370,000; AID 652010; HEK293T StAR-luciferase reporter, SF-1/DAX-1 repression relief; inhibition, % at 6.8 µM;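 active = inhibition above the mean over all tested compounds plus 3 SD, cut at about 3.6% in these data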;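 also: 0% = DAX-1 cells with DMSO and 100% = cells lacking DAX-1 with DMSO; higher inhibition means more luminescence from relief of DAX-1 repression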
hgDAF-12 ag: activates the H. glycines DAF-12 receptor ligand-binding domain; hit rate 1.8% among 370,000; HEK293 GAL4-hgDAF12 UAS-luciferase reporter, agonist luminescence; normalized to butyrate control; activation, % at 6.8 µM; AID 687014;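 active = activation above a cutoff set at the mean of all screened compounds plus 3 SD, cut at about 10% in these data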;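 also: 0% = DMSO wells and 100% = sodium butyrate wells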
ssDAF-12 act: activates DAF-12 receptor from parasite S. stercoralis. HEK293 ssDAF-12/GRIP1 lit1-tk-luc reporter, luminescence; % of 3 µM dafachronic acid response. activation, % at 6.8 µM. hit rate 1% among 370,000. AID 652126;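 active = activation above the mean over all tested compounds plus 3 SD, cut at about 0.9% in these data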;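 also: 0% = DMSO-only wells and 100% = 3 µM delta7-dafachronic acid wells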
DAX1 inh-2: NR0B1 (DAX1) inhibition; P51843; HEK293 Gal4-DAX1 luciferase reporter, luminescence; inhibition, % at 6.75 µM; hit rate 0.99% among 340,000;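 active = inhibition above the mean over all tested compounds plus 3 SD, cut at about 4.2% in these data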;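 also: 0% = DAX1-transfected cells with DMSO and 100% = empty-vector control cells with DMSO; inhibition shows as a rise in luminescence from relieved DAX1 repression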
Target sequence (P51843 207-470 limits assumed): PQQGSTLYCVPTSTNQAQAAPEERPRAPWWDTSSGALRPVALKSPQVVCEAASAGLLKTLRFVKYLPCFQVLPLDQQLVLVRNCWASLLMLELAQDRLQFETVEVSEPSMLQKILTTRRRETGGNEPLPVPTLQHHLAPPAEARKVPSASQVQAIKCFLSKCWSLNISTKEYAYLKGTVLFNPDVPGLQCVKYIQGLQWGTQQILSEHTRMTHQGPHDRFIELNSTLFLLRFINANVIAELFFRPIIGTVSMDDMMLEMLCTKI
hcDAF-12 act: H. contortus DAF-12 activation, primary screen | HEK293 hcDAF-12 lit1-tk-luc reporter, luminescence; 0% DMSO, 100% Δ7-dafachronic acid | activation, % at 6.8 µM | hit rate 1.4% among 370,000 | AID 652067;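 active = activation above the mean of all tested compounds plus 3 SD, cut at about 5.5% in these data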;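 also: 100% = response to 3 µM Δ7-dafachronic acid high control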
DAX1 conf: confirmation of human DAX1 (NR0B1) inhibitors; shares compounds with DAX1 inh-1; HEK293T StAR-promoter luciferase reporter, SF-1/DAX-1 repression; inhibition, % at 6.8 µM; hit rate 87% among 2,400; AID 652134;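 active = inhibition above the average of every tested compound plus 3 SD, cut at about 3.8% in these data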;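 also: 0% = DAX-1 cells with DMSO and 100% = no DAX-1 control cells with DMSO; active compounds raise luminescence by relieving repression of the StAR reporter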
Target sequence (P51843 whole entry, looked up): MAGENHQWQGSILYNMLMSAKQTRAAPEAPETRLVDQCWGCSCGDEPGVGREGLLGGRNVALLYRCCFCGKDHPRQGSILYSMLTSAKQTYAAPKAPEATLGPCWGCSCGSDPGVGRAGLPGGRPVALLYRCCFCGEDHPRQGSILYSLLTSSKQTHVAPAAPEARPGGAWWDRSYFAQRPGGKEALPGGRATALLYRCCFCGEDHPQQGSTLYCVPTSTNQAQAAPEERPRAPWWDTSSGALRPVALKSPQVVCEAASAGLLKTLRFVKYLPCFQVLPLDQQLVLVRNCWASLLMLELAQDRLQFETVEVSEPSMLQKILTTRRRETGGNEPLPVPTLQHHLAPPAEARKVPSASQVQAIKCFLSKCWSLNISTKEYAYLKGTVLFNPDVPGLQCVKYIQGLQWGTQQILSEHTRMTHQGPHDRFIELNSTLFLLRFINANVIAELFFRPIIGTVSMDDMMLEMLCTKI
SF1 AF2mut Luc: nonselective inhibitor or artifact in SF-1 mutant DAX1 counter-screen; inhibition, % at 6.8 µM; HEK293 StAR-luciferase, SF-1 AF2 mutant, luminescence; hit rate 78% among 2,400; shares compounds with DAX1 inh-1;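 active = inhibition above the mean of all tested compounds plus 3 SD, cut at about 3% in these data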;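 also: 0% = DAX-1 transfected cells with DMSO and 100% = cells without DAX-1 with DMSO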
LXRb hcDAF ctr: counter-screen for hcDAF-12 agonists: agonists of human LXR-beta. shares compounds with hcDAF-12 act. HEK293 Gal4-LXR tk-luc reporter, luminescence, 24 h; normalized: DMSO 0%, positive control 100%. 3,400 tested, under 10 active. AID 743027. activation, % at 6.8 µM;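 active = mean percent activation of the reporter above a cutoff set as the average over tested compounds plus their standard deviation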
hcDAF12 conf: confirmation of H. contortus DAF-12 agonists; shares compounds with hcDAF-12 act; HEK293 hcDAF-12 lit1-tk-luc reporter, luminescence; % of Δ7-dafachronic acid response; activation, % at 6.8 µM; hit rate 61% among 3,400; AID 743032;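 active = mean activation across triplicate tests above the threshold derived from the earlier primary screen, cut at about 5.5% in these data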;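 also: 0% = DMSO only wells and 100% = 3 µM Δ7-dafachronic acid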
hgDAF12 conf: confirmation of H. glycines DAF-12 agonists | hit rate 80% among 3,300 | shares compounds with hgDAF-12 ag | HEK293 GAL4-hgDAF12 luciferase reporter, agonist mode; percent of butyrate response | activation, % at 6.8 µM | AID 743050;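 active = mean activation over triplicate wells above the hit cutoff derived from the earlier primary screen, cut at about 11% in these data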;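 also: 0% = DMSO low control and 100% = 2 mM sodium butyrate high control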
LXRb DAF12 ctr: activates human LXR-beta, counter-screen for DAF-12 agonists | 3,300 tested, under 10 active | HEK293 Gal4-LXR luciferase reporter, 24 h | activation, % at 6.8 µM | shares compounds with hgDAF-12 ag | AID 743051;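 active = mean activation of the triplicate above a set limit carried over from the primary screen, none filed active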
* hit, by the source's call; nt = not tested or not shown.

SMILES	DAX1 inh-1	hgDAF-12 ag	ssDAF-12 act	DAX1 inh-2	hcDAF-12 act	DAX1 conf	SF1 AF2mut Luc	hgDAF12 conf	LXRb DAF12 ctr	others
Cc1ccc(-c2nc3ccc([N+](=O)[O-])cc3[nH]2)cc1	9.2*	18*	0	-2	7.1*	14*	6.7*	18*	1	LXRb hcDAF ctr=1;hcDAF12 conf=7.1*
COC1=CC(=O)C=C(OC)C1(O)CC(C)=O	-1	-1	-1	2	-2	nt	nt	nt	nt
COc1cccc(CN(C)C[C@@H]2OCc3cnnn3CCCC(=O)N([C@@H](C)CO)C[C@H]2C)c1	0	-2	-1	2	-1	nt	nt	nt	nt
COCCCN=Cc1c(C)[nH]n(-c2ccc(Br)c(C)c2)c1=O	7.0*	18*	1	0	7.6*	16*	5.2*	10	1	LXRb hcDAF ctr=2;hcDAF12 conf=11*
Cc1ccc(NC(=O)c2cc(S(=O)(=O)N3CCCCC3)c[nH]2)cc1Cl	0	-2	-2	nt	-3	nt	nt	nt	nt
O=C(N[C@H](C(=O)N1CCC[C@H]1C(=O)NC1CCCC1)C1CCCCC1)c1cccs1	0	-4	-1	nt	-1	nt	nt	nt	nt
C=CCN1C(=O)c2n[nH]c(C(C)C)c2C1c1ccc2c(c1)OCO2 (configuration not stated)	1	-2	-1	nt	-1	nt	nt	nt	nt
c1ccc(-c2cc(-c3ccccc3)on2)cc1	5.7*	18*	1.7*	3	12*	18*	12*	18*	1	LXRb hcDAF ctr=1;hcDAF12 conf=8.0*
O=c1[nH]c(=O)n(C2CC(O)C(CO)O2)cc1I (configuration not stated)	13*	15*	-1	4	4	23*	9.3*	16*	0
CN(C)[C@@H]1CCN(c2ccc3c(c2)O[C@@H]2CCN(C2)S3(=O)=O)C1	0	1	-1	nt	-1	nt	nt	nt	nt
CC1Oc2ccccc2C=C1/C=N/Nc1ccc(C(=O)O)cc1 (configuration not stated)	6.3*	15*	0.9*	-1	6.9*	19*	9.3*	14*	1	LXRb hcDAF ctr=2;hcDAF12 conf=15*
CC(NC(=O)Nc1ccccc1)C(c1cccs1)N1CCOCC1 (configuration not stated)	-1	1	-1	1	3	nt	nt	nt	nt
CCC(=O)NC1=C(Nc2ccc(N)cc2)C(=O)c2ccccc2C1=O	2	13*	1	3	7.9*	nt	nt	11*	1	LXRb hcDAF ctr=1;hcDAF12 conf=8.0*
CC1CCc2sc(C(=O)NCC3CCCO3)cc2C1 (configuration not stated)	7.2*	15*	0	4	3	9.9*	6.5*	13*	1
CC1=CC(c2ccccc2)=Nc2ccc(C)cc2N1	5.9*	19*	3.5*	0	13*	15*	8.7*	19*	1	LXRb hcDAF ctr=2;hcDAF12 conf=9.6*
CCn1c(SCc2nc3ccccc3s2)nnc1-c1ccccc1	0	6	1	0	5	nt	nt	nt	nt
CC(=O)c1ccc(NC(=O)c2ccn[nH]2)cc1	2	8	0	2	5	nt	nt	nt	nt
COc1ccc(-c2cc(=NC(CC(C)C)C(=O)O)c3cc(C)ccc3o2)cc1 (configuration not stated)	5.2*	17*	1	3	5	4.5*	5.2*	10	0
CCOc1ccc(OCC(=O)Nc2nccs2)cc1	nt	nt	nt	-3	nt	nt	nt	nt	nt
O=C(NCCc1ccccc1)c1cnc2ccccn2c1=O	5.2*	14*	-1	0	3	13*	5.7*	13*	1
COCCN(Cc1cc2cc(C)ccc2n2nnnc12)C(=S)Nc1ccc(OC)cc1	0	-4	0	-1	-1	nt	nt	nt	nt
COc1ccc(NC(=O)Cn2nnc(-c3ccccc3)c2COc2ccc(C(C)=O)cc2)cn1	-1	0	-2	nt	-2	nt	nt	nt	nt
COc1cc2ccccc2cc1C(=O)NCC(c1cccs1)N(C)C (configuration not stated)	10*	15*	0	2	6.4*	12*	7.1*	16*	1
O=C(O)COc1ccc2c(c1)O/C(=C\c1cccs1)C2=O	0	3	0	0	0	nt	nt	nt	nt
Cc1ccc(NC(=O)Nc2ccc3c(c2)nc(C)n3C)cc1	6.4*	17*	1	-1	8.7*	16*	7.2*	17*	1	LXRb hcDAF ctr=1;hcDAF12 conf=5
SMILES	DAX1 inh-1	hgDAF-12 ag	ssDAF-12 act	DAX1 inh-2	hcDAF-12 act	DAX1 conf	SF1 AF2mut Luc	hgDAF12 conf	LXRb DAF12 ctr	others
CCN(C(=O)c1c([N+](=O)[O-])cnn1C)c1ccccc1	-1	0	-1	2	-1	nt	nt	nt	nt
CCc1ccc(-c2cc(N)n(-c3ccccc3)n2)cc1	7.3*	17*	1	5.5*	5	12*	7.2*	18*	1
CC(=O)N1CCc2[nH]c3ccccc3c2C1	0	-2	-1	1	0	nt	nt	nt	nt
CCc1nnc(NC(=O)Nc2ccc(OC)cc2)s1	1	4	-1	0	0	nt	nt	nt	nt
COc1ccc(C2OC(=O)C(C)(C)C(=O)C2(C)C)cc1OC (configuration not stated)	0	-1	-1	1	-1	nt	nt	nt	nt
Cc1nc(N)sc1-c1csc(Nc2ncccn2)n1	5.4*	16*	0	1	4	8.4*	4.8*	13*	0
CCc1ccc(NC(=O)NC2CCCCCCC2)cc1	7.9*	17*	1	4	4	10*	5.4*	18*	1
O=c1c2ccc(Cl)cc2nc(-c2ccc([N+](=O)[O-])cc2)n1O	-1	-2	-1	1	-1	nt	nt	nt	nt
CCNC(=S)NNC(=O)c1cnccn1	-1	4	-1	nt	-3	nt	nt	nt	nt
COc1ccc(S(=O)(=O)N2CCCc3nc(-c4ccc(F)cc4)ccc32)cc1	0	0	-1	nt	0	nt	nt	nt	nt
CCCCNC(=O)Nc1nc2ccccc2s1	5.5*	15*	0	8.8*	3	11*	4.8*	15*	1
CS(=O)(=O)c1ccc(OCCCN2CCC(C(O)(c3ccccc3)c3ccccc3)CC2)cc1	0	-2	0	nt	-1	nt	nt	nt	nt
